This passage reports growth inhibition, inhibition and outcome results from PubChem BioAssay.

Assay [1] can be described thus: antimalarial activity against Dd2 strain (AID 2302;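 active means growth inhibition above 50% at the single 2 µM test dose, taken to imply half-maximal potency below 2 µM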;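 further: 0% = DMSO untreated growth and 100% = chloroquine plus artemisinin killed control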). The settings on record: P. falciparum Dd2 in RBCs, LDH growth readout, 72 h; at 2 µM; active compounds read high.
Assay [2] is described as follows: HepG2 cytotoxicity, primary screen, cytotoxicity control for P. falciparum antimalarial project, cell-based, ATP luminescence (AID 2303;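 active means inhibition above 50%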;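 further: 0% = DMSO wells and 100% = digitonin-killed cells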). The settings on record: HepG2 viability, 24-48 h, at 10 µM, active compounds read high.
Assay [3] has as its target L-lactate dehydrogenase (Plasmodium falciparum (isolate CDC / Honduras)) (UniProt Q27743). In words: PfLDH activity inhibition – cell lysate, 3D7 strain, counter-screen for P. falciparum growth inhibition project (AID 2304).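 Further: 0% = vehicle and 100% = reference inhibitor.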 The settings on record: P. falciparum 3D7 crude extract, LDH APAD/NBT absorbance; at 2 µM; active compounds read high.
Assay [4] in a line: inhibition of 3D7 malaria parasite growth – strain 3D7 (AID 2306).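 Further: 0% = DMSO wells and 100% = chloroquine plus artemisinin control wells.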 Conditions: P. falciparum 3D7 erythrocytic growth, LDH absorbance, 72 h; at 2 µM; active compounds read high.
Assay [5] has as its target Calcium-dependent protein kinase 1 (Plasmodium falciparum (isolate 3D7)) (UniProt P62344). In words: PfCDPK1 kinase inhibitors, biochemical, TCAMS library (AID 1159585; cut-off not given, nearly all actives have IC50 up to about 0.98 µM;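 further: inhibitors leave more ATP so luminescence rises with inhibition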). The settings on record: recombinant PfCDPK1, Kinase-Glo ATP depletion luminescence. A general note: In Kinase-Glo more light means more ATP remaining.
In assay [6] the target is Plasmodium falciparum protein kinase 6 (PK6, PF3D7_1337100) (UniProt Q8IDW1). In words: PfPK6 kinase inhibitors, biochemical, TCAMS library (AID 1159586). Conditions: recombinant PfPK6, Kinase-Glo ATP depletion luminescence.
Sequence of Plasmodium falciparum protein kinase 6 (PK6, PF3D7_1337100) (Q8IDW1 1-305): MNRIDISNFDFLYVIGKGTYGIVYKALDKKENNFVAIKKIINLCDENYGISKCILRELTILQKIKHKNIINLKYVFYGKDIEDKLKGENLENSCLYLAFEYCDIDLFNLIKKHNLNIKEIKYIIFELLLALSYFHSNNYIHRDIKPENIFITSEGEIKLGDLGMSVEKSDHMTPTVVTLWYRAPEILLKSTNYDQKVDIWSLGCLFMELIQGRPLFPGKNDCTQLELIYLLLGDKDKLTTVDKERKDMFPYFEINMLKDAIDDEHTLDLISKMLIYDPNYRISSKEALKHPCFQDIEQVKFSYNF
In assay [7] the target is Protein kinase 7 (PK7), Plasmodium falciparum 3D7 (PF3D7_0213400) (UniProt Q7YTF7). In words: inhibition of Plasmodium PK7 catalytic activity – biochemical, TCAMS antimalarial set, Kinase-Glo luminescence (AID 1159587). Conditions: recombinant PfPK7, Kinase-Glo ATP depletion luminescence.
Sequence of Protein kinase 7 (PK7), Plasmodium falciparum 3D7 (PF3D7_0213400) (Q7YTF7 1-343): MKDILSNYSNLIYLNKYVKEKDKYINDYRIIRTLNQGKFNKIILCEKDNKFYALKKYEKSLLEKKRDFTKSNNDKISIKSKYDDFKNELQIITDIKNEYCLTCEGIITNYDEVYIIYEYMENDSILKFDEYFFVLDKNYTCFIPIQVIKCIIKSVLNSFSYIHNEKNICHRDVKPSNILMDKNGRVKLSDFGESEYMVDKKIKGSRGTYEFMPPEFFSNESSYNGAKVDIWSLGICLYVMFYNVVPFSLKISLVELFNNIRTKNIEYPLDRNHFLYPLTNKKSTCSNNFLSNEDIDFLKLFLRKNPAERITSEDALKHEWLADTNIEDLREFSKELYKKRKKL
Assay [8] concerns the target Calcium-dependent protein kinase 4 (Plasmodium falciparum (isolate 3D7)) (UniProt Q8IBS5). In words: PfCDPK4 kinase inhibitors, biochemical, TCAMS library (AID 1159588; cut-off not given, nearly all actives have IC50 up to about 0.91 µM). The settings on record: recombinant PfCDPK4, Kinase-Glo ATP depletion luminescence.

Values without a mark were called inactive. For some of these results: Potency and affinity values are given separately. The source made the active and inactive calls. Unless noted, how the calls were made is not given here.

Sequence of L-lactate dehydrogenase (Plasmodium falciparum (isolate CDC / Honduras)) (Q27743 whole entry, looked up): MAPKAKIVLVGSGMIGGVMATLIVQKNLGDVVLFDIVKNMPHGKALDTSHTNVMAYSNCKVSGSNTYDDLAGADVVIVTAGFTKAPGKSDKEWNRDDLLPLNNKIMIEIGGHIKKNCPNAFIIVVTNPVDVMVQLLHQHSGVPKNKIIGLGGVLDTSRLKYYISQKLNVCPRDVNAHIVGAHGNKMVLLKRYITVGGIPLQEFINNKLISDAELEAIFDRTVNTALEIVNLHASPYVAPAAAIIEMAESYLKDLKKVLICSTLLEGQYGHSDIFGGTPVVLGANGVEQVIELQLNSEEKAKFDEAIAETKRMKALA
Sequence of Calcium-dependent protein kinase 1 (Plasmodium falciparum (isolate 3D7)) (P62344 whole entry, looked up): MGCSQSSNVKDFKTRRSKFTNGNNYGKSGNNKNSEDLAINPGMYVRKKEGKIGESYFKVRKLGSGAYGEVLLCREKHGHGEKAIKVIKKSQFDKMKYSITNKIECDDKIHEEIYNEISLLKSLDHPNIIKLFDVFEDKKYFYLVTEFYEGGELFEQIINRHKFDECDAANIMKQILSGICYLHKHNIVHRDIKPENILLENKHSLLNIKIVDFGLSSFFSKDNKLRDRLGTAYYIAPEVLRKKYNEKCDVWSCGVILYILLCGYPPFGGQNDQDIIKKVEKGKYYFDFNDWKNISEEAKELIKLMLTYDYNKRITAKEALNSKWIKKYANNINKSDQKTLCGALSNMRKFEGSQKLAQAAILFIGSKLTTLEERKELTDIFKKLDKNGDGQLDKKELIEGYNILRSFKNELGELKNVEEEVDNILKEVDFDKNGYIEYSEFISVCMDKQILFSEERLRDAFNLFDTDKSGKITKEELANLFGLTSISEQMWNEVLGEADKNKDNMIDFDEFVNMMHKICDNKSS
Sequence of Calcium-dependent protein kinase 4 (Plasmodium falciparum (isolate 3D7)) (Q8IBS5 whole entry, looked up): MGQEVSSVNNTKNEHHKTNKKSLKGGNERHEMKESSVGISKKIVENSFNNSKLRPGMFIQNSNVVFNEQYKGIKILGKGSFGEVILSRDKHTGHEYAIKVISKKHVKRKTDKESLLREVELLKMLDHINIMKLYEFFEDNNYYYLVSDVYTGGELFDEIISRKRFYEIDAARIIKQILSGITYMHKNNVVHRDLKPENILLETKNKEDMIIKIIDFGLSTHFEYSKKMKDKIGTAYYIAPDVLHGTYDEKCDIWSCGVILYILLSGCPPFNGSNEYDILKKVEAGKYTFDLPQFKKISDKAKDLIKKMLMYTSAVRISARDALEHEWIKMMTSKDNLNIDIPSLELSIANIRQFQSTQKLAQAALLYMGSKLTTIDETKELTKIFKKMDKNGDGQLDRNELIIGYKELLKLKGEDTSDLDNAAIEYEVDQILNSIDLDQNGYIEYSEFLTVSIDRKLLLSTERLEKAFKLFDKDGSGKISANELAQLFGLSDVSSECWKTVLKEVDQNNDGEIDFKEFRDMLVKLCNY

`COc1cccc(C(=O)NCCc2cccc(Cl)c2)c1OCc1ccccc1`: the growth inhibition in assay [1] is -1%; in assay [4] it was 85% (active). For the same molecule, the inhibition (usually the change of the read-out against control, counted positive when it falls) in assay [2] was -1%; in assay [3] it was 1%. Further, the outcome in assay [5], in assay [6], in assay [7] and in assay [8] was inactive.
For `CC(C)C[C@H](NC(=O)c1cc2ccccc2s1)C(=O)N[C@H]1CCN(Cc2ccc(I)c(OC3CCN(C)C3)c2)C1` (stereo not given in full), the growth inhibition in assay [1] was 95% (active); in assay [4] it was 100% (active). The inhibition is 99% (active) in assay [2] and 4% in assay [3]. Besides, the result in assay [5], in assay [6], in assay [7] and in assay [8] was inactive.
As for `CC(=O)N(C)C1CCN(Cc2ccc(-c3ccc(-c4nc5ccc(F)cc5[nH]4)s3)cc2)C1` (stereo not given), the values for the growth inhibition in assay [1] and in assay [4] were 22% and 98% (active), respectively. The inhibition in assay [2] is 46%; in assay [3] it was 1%. The result in assay [5], in assay [6], in assay [7] and in assay [8] was inactive.
In the case of `CNC(=O)c1cnc(Nc2ccc(N3CCOCC3)cc2)nc1Nc1cccc(OC)c1`, the growth inhibition was 41% in assay [1] and 96% (active) in assay [4]. Besides, the inhibition is 2% in assay [2] and -2% in assay [3]. Also, the outcome in assay [5], in assay [6], in assay [7] and in assay [8] was inactive.
Take `CC(C)(C)c1cc(NC2CC2)nc(-c2ccccn2)n1`: the growth inhibition is 79% (active) in assay [1] and 94% (active) in assay [4]. Further, the inhibition in assay [2] was 7%; in assay [3], -7%. Further, the outcome in assay [5], in assay [6], in assay [7] and in assay [8] was inactive.
With `COc1ccc2nccc(NC(=O)C3(O)CCC(NCc4ccc5c(c4)NCCS5)CC3)c2n1` (stereo not given), the growth inhibition in assay [1] was 64% (active); in assay [4], 93% (active). Further, the values for the inhibition in assay [2] and in assay [3] were 1% and -1%, respectively. Moreover, the outcome in assay [5], in assay [6], in assay [7] and in assay [8] was inactive.
Regarding `COc1cc2nc(NC3CCN(Cc4ccccc4)CC3)nc(N)c2cc1OC`, the growth inhibition in assay [1] is 30%; in assay [4] it was 101% (active). Also, the values for the inhibition in assay [2] and in assay [3] were 27% and -2%, respectively. For the same molecule, the outcome in assay [5], in assay [6], in assay [7] and in assay [8] was inactive.
Regarding `NC(=O)c1cc(-c2ccccc2)cc2c(C3CCC(NCc4ccccc4)C3)c[nH]c12` (stereo not given), the growth inhibition in assay [1] was 30%; in assay [4], 95% (active). Moreover, the inhibition in assay [2] was 99% (active); in assay [3] it was -7%. Besides, the result in assay [5], in assay [6], in assay [7] and in assay [8] was inactive.
As for `Cc1cc(=O)c(-c2ccc(Oc3ccc(F)cc3)cc2)c(C)[nH]1`, the growth inhibition in assay [1] was 59% (active); in assay [4] it was 85% (active). For the same molecule, the inhibition in assay [2] was -3%; in assay [3] it was 3%. In addition, the result in assay [5], in assay [6], in assay [7] and in assay [8] was inactive.
Consider `COc1ccc(NC(=O)CSc2nc(-c3ccccc3Cl)ns2)cc1`, for which the growth inhibition is 75% (active) in assay [1] and 96% (active) in assay [4]. Further, the results for the inhibition in assay [2] and in assay [3] were 11% and 0%, respectively. The result in assay [5], in assay [6], in assay [7] and in assay [8] was inactive.
As for `CC(=O)Nc1ccc(C(=O)Nc2cccc(-c3cccc(-c4nc5ccc(F)cc5[nH]4)c3)c2)cn1`, the results for the growth inhibition in assay [1] and in assay [4] were 98% (active) and 99% (active), respectively. The values for the inhibition in assay [2] and in assay [3] were -5% and 1%, respectively. Further, the result in assay [5], in assay [6], in assay [7] and in assay [8] was inactive.
In the case of `NC1CCN(Cc2cccc(-c3ccc(-c4nc5ccc(C(F)(F)F)cc5[nH]4)cc3)c2)C1` (stereo not given), the growth inhibition in assay [1] is 97% (active); in assay [4], 99% (active). Besides, the inhibition was 21% in assay [2] and -9% in assay [3]. The result in assay [5], in assay [6], in assay [7] and in assay [8] was inactive.
Take `Cc1cc(-c2ccc3c(c2)CCN(CCCOc2ccc4c(c2)CCN4C(=O)/C=C/c2ccccc2Cl)CC3)no1`: the growth inhibition in assay [1] is 50% (active); in assay [4], 88% (active). The inhibition in assay [2] is 52% (active); in assay [3] it was 1%. The result in assay [5], in assay [6], in assay [7] and in assay [8] was inactive.
In the case of `CCCCCN1CCC(CNS(=O)(=O)c2ccc(C(=O)Nc3cccc(C(F)(F)F)c3)cc2)CC1`, the growth inhibition is 13% in assay [1] and 98% (active) in assay [4]. Further, the inhibition in assay [2] is 13%; in assay [3], -7%. For the same molecule, the outcome in assay [5], in assay [6], in assay [7] and in assay [8] was inactive.
Consider `Cc1ccc(-c2nnc(-c3ccc(C(=O)NC4CCN(Cc5ccc(C#N)cc5)CC4)cc3)o2)cc1Br`, for which the growth inhibition in assay [1] is 7%; in assay [4] it was 91% (active). Moreover, the inhibition in assay [2] is 41%; in assay [3], -5%. The outcome in assay [5], in assay [6], in assay [7] and in assay [8] was inactive.
As to `O=C(Nc1cccc(CN2CCCN(Cc3cccnc3)CC2)c1)c1ccc(Cl)c(Cl)c1`, the growth inhibition in assay [1] is 19%; in assay [4], 84% (active). Moreover, the inhibition in assay [2] was 16%; in assay [3], -2%. In addition, the outcome in assay [5], in assay [6], in assay [7] and in assay [8] was inactive.
Regarding `O=C(O)C[C@H](NC(=O)[C@@H]1CCCN1C(=O)c1cccc(-c2ccc(Cl)c(Cl)c2)c1)C(=O)O`, the growth inhibition is 0% in assay [1] and 84% (active) in assay [4]. Moreover, the inhibition in assay [2] is -1%; in assay [3], 0%. Moreover, the outcome in assay [5], in assay [6], in assay [7] and in assay [8] was inactive.
`O[C@H]1[C@H](OCc2ccc(-c3ccccc3)cc2)CC[C@@H]1N1CCCCC1`: the growth inhibition in assay [1] was 101% (active); in assay [4], 96% (active). For the same molecule, the inhibition in assay [2] and in assay [3] was 9% each time. Besides, the outcome in assay [5], in assay [6], in assay [7] and in assay [8] was inactive.
Take `COC(=O)C(C)NCC(=O)c1ccccc1` (stereo not given): the growth inhibition was 23% in assay [1] and 97% (active) in assay [4]. The inhibition in assay [2] is 5%; in assay [3] it was 4%. For the same molecule, the result in assay [5], in assay [6], in assay [7] and in assay [8] was inactive.
For the molecule `CCc1c(CCNCCCCCCNC(C)Cc2ccc3c(c2CC)OCO3)ccc(OC)c1OC` (stereo not given), the values for the growth inhibition in assay [1] and in assay [4] were 64% (active) and 101% (active), respectively. Moreover, the figures for the inhibition in assay [2] and in assay [3] were 100% (active) and 0%, respectively. Moreover, the outcome in assay [5], in assay [6], in assay [7] and in assay [8] was inactive.
